Reference: PubChem BioAssay (NCATS)
Values without a mark were called inactive. Calls come from the whole dose curve; as a rule, active = well fitted curve in the direction sought with a large enough effect; inconclusive = small, poorly fitted or top-dose-only effect, or effect the other way, or another doubt; inactive = no such curve, though single readings can be large or run the other way.

Assay: Inducers of the Endoplasmic Reticulum Stress Response (ERSR) in human glioma: Validation (AID 504836); note: 0% is about no effect
Details: human glioma cells, ER stress response reporter; series mostly up to 38.3 µM; activation: at the top concentration
Summary of the method: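 ERSR induction read as luciferase luminescence (Bright-Glo, 10 min at room temperature) in stably transfected human U87-MG glioma cells exposed to compounds for 16 h, using GRP78 as sensor.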
In the case of `CCCCc1oc2ccccc2c1C(=O)c1cc(I)c(OCCN(CC)CC)c(I)c1`, the “activation” value is reported as -1.55%. With `NNc1nncc2ccccc12` the “activation” value was -2.43%. In the case of `CN(C)CCCN1c2ccccc2Sc2ccc(Cl)cc21`, the “activation” value is reported as 2.13%. For `COCCCC/C(=N\OCCN)c1ccc(C(F)(F)F)cc1`, the “activation” value was -0.72%. For `Nc1nc(N)c2nc(-c3ccccc3)c(N)nc2n1`, the “activation” value was -5.93%. In the case of `Cc1oncc1C(=O)Nc1ccc(C(F)(F)F)cc1`, the “activation” value is reported as -2.62%. In the case of `C[C@H]1c2cccc(O)c2C(O)=C2C(=O)[C@]3(O)C(O)=C(C(N)=O)C(=O)[C@@H](N(C)C)[C@@H]3[C@@H](O)[C@@H]21`, the “activation” value is reported as 5.6%. In the case of `NNCCc1ccccc1`, the “activation” value is reported as -0.057%. In the case of `COc1ccccc1OCCNCC(O)COc1cccc2[nH]c3ccccc3c12` (stereo not drawn), the “activation” value is reported as -1.63%. With `CC/C(=C(\c1ccccc1)c1ccc(OCCN(C)C)cc1)c1ccccc1` the “activation” value was -1.38%. With `CC(=O)Nc1nnc(S(N)(=O)=O)s1` the “activation” value was -2.47%. For `NC(=O)NO`, the “activation” value was -2.42%. With `CN(C)[C@@H]1C(=O)C(C(N)=O)=C(O)[C@@]2(O)C(=O)C3=C(O)c4c(O)ccc(Cl)c4[C@@H](O)[C@H]3C[C@@H]12` the “activation” value was -0.308%. With `COc1cc2nc(N3CCN(C(=O)C4CCCO4)CC3)nc(N)c2cc1OC` (stereo not drawn) the “activation” value was 1.66%. In the case of `O=C1CCc2cc(OCCCCc3nnnn3C3CCCCC3)ccc2N1`, the “activation” value is reported as -0.449%. With `O=NN(CCCl)C(=O)NCCCl` the “activation” value was 1.26%. In the case of `CNCCCN1c2ccccc2CCc2ccccc21`, the “activation” value is reported as -1.95%. For `Cc1[nH]c(=O)c(C#N)cc1-c1ccncc1`, the “activation” value was -2.85%. In the case of `CN/C(=C\[N+](=O)[O-])NCCSCc1ccc(CN(C)C)o1`, the “activation” value is reported as 0.197%. For `Cc1cccc(C)c1OCC(C)N` (stereo not drawn), the “activation” value was -5.14%. In the case of `CCN(CC)CCOC(=O)C1(C2CCCCC2)CCCCC1`, the “activation” value is reported as -1.2%. For `CC(=O)O[C@]1(C(C)=O)CC[C@H]2[C@@H]3C=C(Cl)C4=CC(=O)[C@@H]5C[C@@H]5[C@]4(C)[C@H]3CC[C@@]21C`, the “activation” value was -1.98%. In the case of `COc1ccccc1OCC(O)CN1CCN(CC(=O)Nc2c(C)cccc2C)CC1` (stereo not drawn), the “activation” value is reported as 1.07%. With `CN1CCN(CCCN2c3ccccc3Sc3ccc(Cl)cc32)CC1` the “activation” value was -1.93%. In the case of `CN(C)CC[C@@H](c1ccc(Br)cc1)c1ccccn1`, the “activation” value is reported as -4%. For `CC(C(=O)O)c1cccc(C(=O)c2ccccc2)c1` (stereo not drawn), the “activation” value was -1.11%. For `N[C@@H]1CONC1=O`, the “activation” value was 0.346%. With `OCCN1CCN(CCCN2c3ccccc3Sc3ccc(Cl)cc32)CC1` the “activation” value was -1.56%. For `O=C1CCC(N2C(=O)c3ccccc3C2=O)C(=O)N1` (stereo not drawn), the “activation” value was -1.55%. With `O=C(NCCN1CCOCC1)c1ccc(Cl)cc1` the “activation” value was -0.719%. With `Cc1ccc(S(=O)(=O)NC(=O)NN2CCCCCC2)cc1` the “activation” value was -3.97%. For `CC(=O)CCCCn1c(=O)c2c(ncn2C)n(C)c1=O`, the “activation” value was -0.786%. In the case of `O=C(C1CCCCC1)N1CC(=O)N2CCc3ccccc3C2C1` (stereo not drawn), the “activation” value is reported as -2.96%. For `CNC1(C)C2CCC(C2)C1(C)C` (stereo not drawn), the “activation” value was -2.89%. In the case of `COC(=O)C1=C(C)NC(C)=C(C(=O)OCCN(C)Cc2ccccc2)C1c1cccc([N+](=O)[O-])c1` (stereo not drawn), the “activation” value is reported as -4.69%. For `CC(=O)[C@]1(O)Cc2c(O)c3c(c(O)c2[C@@H](O[C@H]2C[C@H](N)[C@H](O)[C@H](C)O2)C1)C(=O)c1ccccc1C3=O`, the “activation” value was -7.63%. In the case of `Fc1ccc([C@@H]2CCNC[C@H]2COc2ccc3c(c2)OCO3)cc1`, the “activation” value is reported as -1.25%. For `Nc1nc2c(ncn2COCCO)c(=O)[nH]1`, the “activation” value was -1.22%.
